Measurements reported in PubChem BioAssay (NCI).
About 79,000 compounds went through this panel and 15% of them were active in at least one assay; those are over-represented in the sample as a whole. Activity calls are given as the source filed them. Rule as the data show it: active = growth inhibition above about 70%; inactive = the rest.

What was measured:
[1] = NCI Yeast Anticancer Drug Screen. Data for the rad52 strain (AID 147);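 also: 0% = growth of vehicle-treated control cultures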; conditions: S. cerevisiae rad52 mutant growth inhibition, hits give high values
Outline: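 Inhibition of yeast growth, referenced to vehicle controls, was the measured output for a strain with defective DNA damage repair.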

[2] = NCI Yeast Anticancer Drug Screen. Data for the wt1 strain (AID 149);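 also: 0% = growth of vehicle-treated wt1 cultures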; conditions: S. cerevisiae wt1 strain (SPY 50644) growth inhibition, hits give high values
Outline: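 The wt1 strain was treated with compounds, and growth was compared with vehicle-treated cultures to give inhibition.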

[3] = NCI Yeast Anticancer Drug Screen. Data for the rad50EPP+ strain (AID 151);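 also: 0% = growth of vehicle-treated control cultures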; conditions: S. cerevisiae rad50 mutant strain, hits give high values
Outline: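 Genetically defined yeast (rad50EPP+, DNA damage repair alteration) is grown with compound, and inhibition of growth is expressed relative to vehicle-treated controls.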

[4] = NCI Yeast Anticancer Drug Screen. Data for the mgt1 strain (AID 153); conditions: S. cerevisiae mgt1 mutant growth inhibition, hits give high values
Outline: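 In the mgt1 strain, test compounds were added and growth inhibition was determined relative to vehicle-treated controls.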

[5] = NCI Yeast Anticancer Drug Screen. Data for the rad50 strain (AID 155);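 also: 0% = growth of vehicle-only cultures of the same strain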; conditions: S. cerevisiae rad50 strain growth inhibition, hits give high values
Outline: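 Cells are treated with compound, grown, and their growth is then scored against vehicle-only cultures of the same repair-deficient yeast strain.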

[6] = NCI Yeast Anticancer Drug Screen. Data for the mec2-1 strain (AID 157); conditions: S. cerevisiae mec2-1 strain, hits give high values
Outline: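 Each compound was tested on mec2-1 yeast, a strain altered in DNA damage repair or cell cycle control. Growth inhibition is reported relative to vehicle.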

[7] = NCI Yeast Anticancer Drug Screen. Data for the rad14 strain (AID 159);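 also: 0% = growth of vehicle-treated control cultures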; conditions: S. cerevisiae rad14 strain growth inhibition, hits give high values
Outline: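 Readout: yeast growth inhibition, referenced to vehicle-only cultures. Strain bears a defined alteration in DNA damage repair.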

[8] = NCI Yeast Anticancer Drug Screen. Data for the sgs1 mgt1 strain (AID 161);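 also: 0% = growth of cultures given vehicle only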; conditions: S. cerevisiae sgs1 mgt1 strain, hits give high values
Outline: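 Read-out: growth inhibition vs vehicle controls. Cells: mutant yeast strain deficient in DNA damage repair.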

[9] = NCI Yeast Anticancer Drug Screen. Data for the CLN2oe strain (AID 163);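 also: 0% = growth of vehicle-only control cultures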; conditions: S. cerevisiae CLN2oe strain, hits give high values
Outline: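 First, the altered yeast strain was treated with each compound; second, its growth was measured; finally, inhibition was derived by comparison with vehicle controls.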

[10] = NCI Yeast Anticancer Drug Screen. Data for the cln2 rad14 strain (AID 165);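 also: 0% = growth equal to vehicle treated cultures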; conditions: S. cerevisiae cln2 rad14 strain, hits give high values
Outline: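 Test compounds were added to cln2 rad14 yeast cultures; inhibition of growth was then determined by comparison with vehicle treatment.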

[11] = NCI Yeast Anticancer Drug Screen. Data for the bub3 strain (AID 167); conditions: S. cerevisiae bub3 mutant strain, hits give high values
Outline: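 Part of a panel of yeast mutants defective in DNA damage repair or cell cycle regulation. Each strain is grown with compound, and inhibition is calculated relative to solvent-treated cultures.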

[12] = NCI Yeast Anticancer Drug Screen. Data for the wt2 strain (AID 169);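 also: 0% = growth of vehicle-treated yeast cultures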; conditions: S. cerevisiae wt2 strain growth inhibition, hits give high values
Outline: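 The panel's yeast strains carry defined changes in DNA repair or cell cycle genes. Each strain is grown with compound, and growth loss is scored relative to vehicle.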

[13] = NCI Yeast Anticancer Drug Screen. Data for the mlh1 strain (AID 171);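 also: 0% = growth of vehicle-treated control cultures of the same strain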; conditions: S. cerevisiae mlh1 strain growth inhibition, hits give high values
Outline: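 Inhibition values reflect reduced yeast growth in the presence of compound, referenced to vehicle controls, using a strain chosen for its alteration in DNA repair or cell cycle control.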

[14] = NCI Yeast Anticancer Drug Screen. Data for the sgs1 strain (AID 173);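 also: 0% = growth of vehicle-only control cultures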; conditions: S. cerevisiae sgs1 mutant, hits give high values
Outline: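 Vehicle-treated cultures served as reference for growth inhibition of a yeast strain altered in DNA damage repair or cell cycle control after compound exposure.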

[15] = NCI Yeast Anticancer Drug Screen. Data for the mlh1 rad18 strain (AID 175); conditions: S. cerevisiae mlh1 rad18 strain growth inhibition, hits give high values
Outline: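 Inhibition values reflect reduced growth of mutant yeast versus vehicle-treated controls following compound exposure; the mutations affect DNA damage repair.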

[16] = NCI Yeast Anticancer Drug Screen. Data for the rad18 strain (AID 177); conditions: S. cerevisiae rad18 mutant growth inhibition, hits give high values
Outline: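 Steps: expose repair-mutant yeast to compound; measure growth; express as inhibition relative to vehicle control.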

[17] = at 5.0 µM (retest, dose inferred, filed as 0.5)
[18] = at 50.0 µM (retest, dose inferred, filed as 5.0)

Measured: growth inhibition

O=C(C(Cl)=C(N1CCCCC1)N1CCCCC1)C(Cl)Cl
active: [5]; [18] 99% | [6]; [18] 99% | [6]; at 50.0 µM 70.7% | [8]; [18] 99% | [8]; at 50.0 µM 85.2% | [10]; [18] 99% | [11]; [18] 99% | [15]; [18] 99% | [15]; at 50.0 µM 81.3%
inactive: [1]; at 1.2 µM 2% | [1]; at 3.7 µM 6% | [1]; at 11.0 µM 5% | [1]; at 33.0 µM 3% | [1]; at 100.0 µM 2% | [2]; at 1.2 µM -2% | [2]; at 3.7 µM 0% | [2]; at 11.0 µM -1% | [2]; at 33.0 µM -1% | [2]; at 100.0 µM 1% | [3]; at 1.2 µM 1% | [3]; at 3.7 µM 1% | [3]; at 11.0 µM 3% | [3]; at 33.0 µM 3% | [3]; at 100.0 µM 5% | [4]; at 1.2 µM -3% | [4]; at 3.7 µM -1% | [4]; at 11.0 µM -4% | [4]; at 33.0 µM -3% | [4]; at 100.0 µM 2% | [5]; at 1.2 µM 3% | [5]; at 3.7 µM 6% | [5]; [17] 69% | [5]; at 11.0 µM -2% | [5]; at 33.0 µM 5% | [5]; at 50.0 µM 64.4% | [5]; at 100.0 µM 3% | [6]; at 1.2 µM 2% | [6]; at 3.7 µM -2% | [6]; [17] 11% | [6]; at 11.0 µM -3% | [6]; at 33.0 µM -6% | [6]; at 100.0 µM -2% | [7]; at 1.2 µM -3% | [7]; at 3.7 µM -1% | [7]; at 11.0 µM 3% | [7]; at 33.0 µM -2% | [7]; at 100.0 µM -1% | [8]; [17] -6% | [9]; at 1.2 µM 2% | [9]; at 3.7 µM 4% | [9]; at 11.0 µM 3% | [9]; at 33.0 µM 1% | [9]; at 100.0 µM 9% | [10]; [17] 7% | [10]; at 50.0 µM 23.9% | [11]; at 1.2 µM -5% | [11]; at 3.7 µM 2% | [11]; [17] -5% | [11]; at 11.0 µM 9% | [11]; at 33.0 µM 4% | [11]; at 50.0 µM 68.1% | [11]; at 100.0 µM 2% | [12]; at 1.2 µM -1% | [12]; at 3.7 µM 1% | [12]; at 11.0 µM 2% | [12]; at 33.0 µM 2% | [12]; at 100.0 µM 2% | [13]; at 1.2 µM -2% | [13]; at 3.7 µM -4% | [13]; at 11.0 µM 2% | [13]; at 33.0 µM 0% | [13]; at 100.0 µM 1% | [14]; at 1.2 µM -50% | [14]; at 3.7 µM -3% | [14]; at 11.0 µM -2% | [14]; at 33.0 µM -4% | [14]; at 100.0 µM -1% | [15]; [17] 48% | [16]; at 1.2 µM -2% | [16]; at 3.7 µM 1% | [16]; at 11.0 µM -2% | [16]; at 33.0 µM -15% | [16]; at 100.0 µM -1%

N#CC1OB(O)c2ccccc21 (stereo unspecified)
inactive: [1]; at 1.2 µM -9% | [1]; at 3.7 µM -6% | [1]; at 11.0 µM -5% | [1]; at 33.0 µM -5% | [1]; at 100.0 µM 3% | [2]; at 1.2 µM -5% | [2]; at 3.7 µM -4% | [2]; at 11.0 µM -5% | [2]; at 33.0 µM -4% | [2]; at 100.0 µM 0% | [3]; at 1.2 µM -2% | [3]; at 3.7 µM 4% | [3]; at 11.0 µM 4% | [3]; at 33.0 µM 17% | [3]; at 100.0 µM 26% | [4]; at 1.2 µM -7% | [4]; at 3.7 µM -4% | [4]; at 11.0 µM -2% | [4]; at 33.0 µM 0% | [4]; at 100.0 µM -3% | [5]; at 1.2 µM -13% | [5]; at 3.7 µM -10% | [5]; [17] -126% | [5]; at 11.0 µM 4% | [5]; at 33.0 µM 10% | [5]; at 50.0 µM 58.2% | [5]; at 100.0 µM 11% | [6]; at 1.2 µM 1% | [6]; at 3.7 µM 0% | [6]; [17] -51% | [6]; at 11.0 µM 3% | [6]; at 33.0 µM 1% | [6]; [18] -27% | [6]; at 50.0 µM 27.9% | [6]; at 100.0 µM -7% | [7]; at 1.2 µM -3% | [7]; at 3.7 µM 0% | [7]; at 11.0 µM -2% | [7]; at 33.0 µM -2% | [7]; at 100.0 µM 1% | [8]; [17] -61% | [8]; [18] -2% | [8]; at 50.0 µM 27.1% | [9]; at 1.2 µM 0% | [9]; at 3.7 µM -2% | [9]; at 11.0 µM 1% | [9]; at 33.0 µM -7% | [9]; at 100.0 µM -2% | [10]; [17] -57% | [10]; [18] -42% | [10]; at 50.0 µM 21% | [11]; at 1.2 µM -11% | [11]; at 3.7 µM -10% | [11]; [17] -64% | [11]; at 11.0 µM -6% | [11]; at 33.0 µM -10% | [11]; [18] -36% | [11]; at 50.0 µM 69.7% | [11]; at 100.0 µM -4% | [12]; at 1.2 µM 0% | [12]; at 3.7 µM 0% | [12]; at 11.0 µM -1% | [12]; at 33.0 µM -2% | [12]; at 100.0 µM -2% | [13]; at 1.2 µM 7% | [13]; at 3.7 µM -5% | [13]; at 11.0 µM -6% | [13]; at 33.0 µM -6% | [13]; at 100.0 µM -7% | [14]; at 1.2 µM 1% | [14]; at 3.7 µM 1% | [14]; at 11.0 µM 2% | [14]; at 33.0 µM 1% | [14]; at 100.0 µM 1% | [15]; [17] -115% | [15]; [18] 7% | [15]; at 50.0 µM 60.9% | [16]; at 1.2 µM -4% | [16]; at 3.7 µM -1% | [16]; at 11.0 µM 1% | [16]; at 33.0 µM 2% | [16]; at 100.0 µM 6%
active: [5]; [18] 81%
